The list is not random: actives were taken first. Their share in the collection is about 4.1%.
hgDAF12 agonist = H. glycines DAF-12 receptor agonists, primary screen, cell-based, luminescence, HEK293, GAL4 fusion, UAS-luciferase; activation, % at 6.8 µM; Nuclear hormone receptor DAF-12 (Heterodera glycines), GAL4 fusion; HEK293 GAL4-hgDAF12 UAS-luciferase reporter, agonist luminescence; normalized to butyrate control; 370,000 tested, 1.8% active; AID 687014, 2013;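 active means activation above a cutoff set at the mean of all screened compounds plus 3 SD, cut at about 10% in these data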
hcDAF12 agonist = H. contortus DAF-12 nuclear receptor activators, primary screen, cell-based, luminescence, HEK293, lit1-tk-luc reporter; 370,000 tested, 1.4% active; HEK293 hcDAF-12 lit1-tk-luc reporter; 0% DMSO, 100% Δ7-dafachronic acid; activation, % at 6.8 µM; AID 652067, 2013;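 active means activation above the mean of all tested compounds plus 3 SD, cut at about 5.5% in these data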
ssDAF12 agonist = S. stercoralis DAF-12 nuclear receptor activators, primary screen, cell-based, luminescence, HEK293, GRIP1 co-expression, lit1-tk-luc. HEK293 ssDAF-12/GRIP1 lit1-tk-luc reporter; % of 3 µM dafachronic acid response. activation, % at 6.8 µM. 370,000 tested, 1% active. AID 652126, 2013;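 active means activation above the mean over all tested compounds plus 3 SD, cut at about 0.9% in these data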
DAX1 inh-1 = DAX1 (NR0B1) inhibitors, primary screen, cell-based, HEK293, Gal4-DAX1, luciferase luminescence | Nuclear receptor subfamily 0 group B member 1 (Homo sapiens), P51843 | HEK293 Gal4-DAX1 luciferase reporter | inhibition, % at 6.75 µM | 340,000 tested, 0.99% active;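 active means inhibition above the mean over all tested compounds plus 3 SD, cut at about 4.2% in these data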;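 further: inhibition shows as a rise in luminescence from relieved DAX1 repression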
Target sequence (P51843 207-470 limits assumed): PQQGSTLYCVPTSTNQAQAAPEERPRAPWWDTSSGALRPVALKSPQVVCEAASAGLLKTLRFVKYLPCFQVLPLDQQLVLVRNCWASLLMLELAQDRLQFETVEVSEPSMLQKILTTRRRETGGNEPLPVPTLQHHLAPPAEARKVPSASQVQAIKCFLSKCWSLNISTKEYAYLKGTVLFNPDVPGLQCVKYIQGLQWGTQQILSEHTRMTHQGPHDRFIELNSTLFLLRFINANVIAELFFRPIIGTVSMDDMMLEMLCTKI
DAX1 inh-2 = DAX1 (NR0B1) inhibitors on StAR promoter, primary screen, cell-based, luminescence, SF-1 (NR5A1), full-length DAX-1; inhibition, % at 6.8 µM; HEK293T StAR-luciferase reporter, SF-1/DAX-1 repression relief; 370,000 tested, 1.1% active;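 active means inhibition above the mean over all tested compounds plus 3 SD, cut at about 3.6% in these data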;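 further: higher inhibition means more luminescence from relief of DAX-1 repression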
Each line names hits and unclear results; the compound was inactive in the other large screens.

C=CCN1C(=O)[C@H](CC(=O)N2CCN(C(=O)c3ccco3)CC2)[C@@]2(C(=O)OCC)CCCC=C12	none (no result: DAX1 inh-1)
CC(C)c1ccc(/C=C/C2=NNC(=O)CC2)cc1	hgDAF12 agonist 11
O=[N+]([O-])c1cc(S(=O)(=O)Nc2ccccc2)ccc1Nc1ccccc1	ssDAF12 agonist 1.6
O=C(COc1cccnc1[N+](=O)[O-])Nc1ccc2c(c1)CCC2	none
C=CCNC(=O)Nc1ccc2c(c1)[C@@]1(CC(=O)N(CC(C)C)C1c1ccccc1)C(=O)N2C (stereo not given in full)	none (no result: DAX1 inh-1)
COc1ccc(Nc2c3ccccc3nc3ccccc23)cc1	none
N#C/C(=C\c1ccc[nH]1)C(=O)Nc1ccccc1[N+](=O)[O-]	none
COC(=O)C(/C=N/O)NC(=O)c1ccccc1 (stereo not given)	hcDAF12 agonist 5.9
COC(=O)CC[C@H](/C=C/C(=O)OC(C)(C)C)Sc1ccc(C(C)(C)C)cc1	none (no result: DAX1 inh-1)
Cc1cc(-c2nc3ncccc3o2)ccc1NC(=O)CC(C)C	DAX1 inh-2 3.9
CN(Cc1ccccc1)S(=O)(=O)c1cccc(C(=O)OCc2cccc(C(F)(F)F)c2)c1	none (no result: DAX1 inh-1)
CSCc1c(C(=O)Nc2ccc3c(c2)OCO3)oc2ccccc12	none
CCOC(=O)c1nn(-c2ccc(F)cc2)cc1O	none
COC(=O)C1CN(Cc2cn(CCOC(C)=O)nn2)CCS(=O)(=O)N1Cc1ccc(C)cc1 (stereo not given)	none (no result: DAX1 inh-1)
CCN(CC)c1ccc(C(=O)Nc2ccccc2)cc1[N+](=O)[O-]	hgDAF12 agonist 12
Cc1ccccc1OCCOc1cccc(/C=N/NC(=O)Cc2nnc(N)s2)c1	hgDAF12 agonist 12
O=C(CCCOc1ccccc1)Nc1nc2ccccc2[nH]1	hgDAF12 agonist 12
CCC[C@H]1[C@@H](OC(=O)NCc2ccc(OC)cc2)CC[C@@]23CCCN2C(=O)CCC[C@@H]13	none (no result: DAX1 inh-1, DAX1 inh-2)
O=C(N=Nc1c(O)[nH]c2ccccc12)c1ccc2c(c1)OCO2	hgDAF12 agonist 13
O=C(Nc1ccc(C(=O)N2CCCCC2)cc1)[C@H]1O[C@@H](n2ccc(=O)[nH]c2=O)[C@H](O)[C@@H]1O	DAX1 inh-2 3.7 (no result: DAX1 inh-1)
CC(C)C(=O)Nc1nc2cc3c(cc2s1)OCO3	none
CCN(CC)C(=O)CC[C@H]1CC[C@]2(CCCN(C(=O)c3ccccc3)C2)O1	none (no result: DAX1 inh-1)
COc1ccc(OC)c(S(=O)(=O)CC(=O)c2cc3ccccc3oc2=O)c1	none (no result: DAX1 inh-1)
CC(/C=N\NC(=O)CSc1nnc(-c2ccc(Br)cc2)n1-c1ccccc1)=C\c1ccco1	none (no result: DAX1 inh-1)
COC(=O)C1CN(Cc2ccc(F)cc2)CCS(=O)(=O)N1Cc1ccccc1 (stereo not given)	none (no result: DAX1 inh-1)
Cc1cc(C)n(C(=O)Cn2nc(C)c(Cl)c2C)n1	DAX1 inh-1 4.5
CS(=O)(=O)c1ccc(Cl)c(NC(=O)CN2CCCC2c2ccc3c(c2)OCCCO3)c1 (stereo not given)	hgDAF12 agonist 11
COC(=O)c1ccc(NC(=O)COC(=O)CSc2nc(C)cc(C)n2)cc1	none
CC1(C)CC(=O)C2=C(C1)Nc1cc3c(cc1C2c1ccc2c(c1)OCO2)OCO3 (stereo not given)	DAX1 inh-1 5.3
CCn1cnc2cc(NC(=O)c3cccs3)ccc21	DAX1 inh-2 3.9
CCOC(=O)CCCNC(=O)OC1CC2CC1[C@H]1CCCCN1[C@H]2C (stereo not given in full)	none (no result: DAX1 inh-1)
C[C@H]1CNCCN1c1ccc(N2CCS(=O)(=O)CC2)c(C#N)c1	none (no result: DAX1 inh-1)
Cc1ccc2[nH]c(C(=O)Nc3ccc(F)cc3)cc2c1	none
Cc1nc(NCCCN2CCOCC2)c2cnn(-c3ccccc3)c2n1	hgDAF12 agonist 12
CCCOC(=O)c1ccc(NC(=O)c2ccoc2C)cc1	none
Nc1nnc(/C=C/c2ccccc2Cl)s1	hgDAF12 agonist 12
O=C(CCCN1C(=O)/C(=C/c2ccccc2)SC1=S)NCCCn1ccnc1	none
CC(C)CN1C(=O)C[C@]2(C(=O)N(C)c3ccc(NS(=O)(=O)C4CC4)cc32)C1c1ccccc1 (stereo not given in full)	none (no result: DAX1 inh-1)
NC(=O)CCN1CCCCC1	DAX1 inh-1 4.5
C=CCNC(=O)NC(=O)COC(=O)CNS(=O)(=O)c1ccc(F)c(F)c1F	DAX1 inh-1 5.2
CC(COc1cccc(Cl)c1)CN1CCC(C(O)(c2ccccc2)c2ccccc2)CC1 (stereo not given)	none (no result: DAX1 inh-1)
CCc1ccc(C(O)c2ncc(-c3ccccc3F)[nH]2)cc1 (stereo not given)	DAX1 inh-2 4.1 (no result: DAX1 inh-1)
COC(=O)C1=C(C)N(C)C(=NCc2cccc(C(F)(F)F)c2)NC1c1cccc(Cl)c1 (stereo not given)	none (no result: DAX1 inh-1)
O=C(c1ccccc1)c1nn(-c2ccc(Cl)cc2)cc1C(=O)c1cc2ccccc2oc1=O	ssDAF12 agonist 1.1
CCc1ccc(C(=O)Nn2c(C)nc3ccccc3c2=O)cc1	ssDAF12 agonist 1.0
Cn1nc(NC(=O)C(F)(F)F)c2ncc(-c3ccc(Cl)cc3)nc21	DAX1 inh-1 4.2
CCc1noc2cc(-c3ccccc3)n(C)c(=O)c12	hgDAF12 agonist 13 (no result: DAX1 inh-1)
CCCCNc1c(-c2ccc(SC3CCCCC3)cc2)nc2ccccn12	hgDAF12 agonist 11.8, DAX1 inh-1 5.1, DAX1 inh-2 4.0
CCCSc1nnc2nc(C)cc(C)n12	DAX1 inh-1 4.7
CCOc1ccccc1Nc1nc(-c2cccnc2)cs1	none
CC(=O)Nc1ccc(N/C=C/C(=O)c2ccc(C)o2)cc1	none
O=C(CSc1nnc(COc2ccccc2)n1-c1ccccc1)Nc1ccc(S(=O)(=O)Nc2nccs2)cc1	none (no result: DAX1 inh-1)
CCc1ccc(NC(=O)c2cnc3scc(C)n3c2=O)cc1	hcDAF12 agonist 5.8, ssDAF12 agonist 1.2
Oc1ccc2ccccc2c1C=Nc1ccccc1Br	none
C(=N\Nc1nc(-c2ccccc2)cs1)/c1cccs1	hcDAF12 agonist 5.8
Cc1cc(C)cc(NC(=O)[C@H](Cc2c[nH]c3ccccc23)NC(=O)[C@@H]2Cc3ccccc3CN2)c1	hcDAF12 agonist 6.2
Cc1ccc(S(=O)(=O)N2c3ccccc3C[C@H]2CC=C(c2ccccc2)c2ccccc2)cc1	none (no result: DAX1 inh-1, DAX1 inh-2)
CCCCCCCCNS(=O)(=O)CC1NCc2ccc(C)cc21 (stereo not given)	none (no result: DAX1 inh-1)
COc1cc2c(cc1OC)CN(C1CCCN(Cc3cccc(C(C)=O)c3)C1)CC2 (stereo not given)	none
COc1cccc(N=Cc2nc(-c3ccccc3)oc2OC(C)=O)c1	none
Cc1noc(/C=C/N(C)C)c1S(=O)(=O)N1CCCC(C(=O)N2CCc3ccccc32)C1 (stereo not given)	none

Source: PubChem
